The list is not random: actives were taken first. Their share in the collection is about 1.6%.
KCNQ2 pot: enhances the rat KCNQ2 potassium channel | O88943 | CHO-K1 KCNQ2, FluxOR thallium flux fluorescence; hits give high values | B-score at 10 µM | 310,000 compounds, 0.54% hits;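 active means fluorescence ratio B-score at least 3 SD of library B-scores, with initial fluorescence B-score within 3 of them, cut at about 5.3 in these data; same plate scores as AID 2156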;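 further: B-score of peak minus minimum over baseline fluorescence ratio after K+ and Tl+ stimulus; positive B-score means potentiation of KCNQ2 with more thallium influx and brighter signal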
Target sequence (O88943 whole entry, looked up): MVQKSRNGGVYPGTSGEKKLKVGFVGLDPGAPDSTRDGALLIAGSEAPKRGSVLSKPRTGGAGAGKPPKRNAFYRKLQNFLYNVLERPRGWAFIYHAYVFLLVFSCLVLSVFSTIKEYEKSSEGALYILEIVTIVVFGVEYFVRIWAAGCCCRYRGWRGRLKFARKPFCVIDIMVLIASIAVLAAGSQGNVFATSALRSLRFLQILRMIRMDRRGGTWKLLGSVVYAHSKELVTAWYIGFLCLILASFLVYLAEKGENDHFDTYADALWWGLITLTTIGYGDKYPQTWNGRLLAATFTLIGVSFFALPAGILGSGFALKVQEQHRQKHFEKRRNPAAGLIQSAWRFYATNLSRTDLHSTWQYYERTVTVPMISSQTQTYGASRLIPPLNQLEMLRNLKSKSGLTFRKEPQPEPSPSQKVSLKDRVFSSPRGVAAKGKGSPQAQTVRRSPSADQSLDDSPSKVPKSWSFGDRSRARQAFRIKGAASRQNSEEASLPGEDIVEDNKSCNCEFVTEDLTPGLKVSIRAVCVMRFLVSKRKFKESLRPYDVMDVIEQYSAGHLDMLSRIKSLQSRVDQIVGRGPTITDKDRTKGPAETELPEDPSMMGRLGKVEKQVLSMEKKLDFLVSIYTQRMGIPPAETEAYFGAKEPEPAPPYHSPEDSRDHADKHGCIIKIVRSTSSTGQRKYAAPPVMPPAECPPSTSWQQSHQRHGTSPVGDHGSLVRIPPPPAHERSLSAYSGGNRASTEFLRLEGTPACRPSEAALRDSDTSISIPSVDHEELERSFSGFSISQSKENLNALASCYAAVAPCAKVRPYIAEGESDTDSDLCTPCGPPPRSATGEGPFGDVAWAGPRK
KCNQ2 block: inhibitors of rat KCNQ2 potassium channel | B-score at 10 µM | AID 2156 | 310,000 compounds, 1.1% hits | O88943 | CHO-K1 KCNQ2, FluxOR thallium flux, 20 min; hits give low values;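 active means fluorescence ratio B-score at most minus 3 library SDs, with starting brightness B-score within 2 library SDs, cut at about -5.5 in these data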
The depositor's hits bear a star; i = inactive; . = no result shown.

SMILES	KCNQ2 pot	KCNQ2 block
CCCn1c(Nc2ccccc2C)nc2ccccc21	.	i
CCc1ccc(NC(=S)NCc2ccccc2)cc1	0.74	i
CN(c1ccccc1)S(=O)(=O)c1cccc(NC(=O)CSc2ncc(C(F)(F)F)cc2Cl)c1	9.7*	i
CCNC(=S)N1CCN(CC)CC1	1.4	i
N#CCSc1nc2scc(-c3cccs3)c2c(=O)n1CCc1ccccc1	-7	-7*
CCCc1cc(-c2[nH]ncc2-c2ccc3c(c2)OCCCO3)c(O)cc1O	-8.5	-8.5*
Nc1cc(C(=O)N2CCN(c3ccc([N+](=O)[O-])cc3)CC2)ccc1N1CC2CC(C1)c1cccc(=O)n1C2 (centres undefined)	.	i
CCCCn1c(N)c(N(CCOC)C(=O)c2cccc(-n3cnnn3)c2)c(=O)[nH]c1=O	.	i
COc1ccc(-c2noc(N3CCC(C(=O)Nc4cccc(OC)c4)CC3)n2)cc1	.	i
CC(=O)c1c(C)nc2ccc(Br)cc2c1-c1ccccc1	-7.8	-7.8*
COC(=O)c1sccc1NC(=O)c1c(C)c(-c2cccc(Cl)c2)nc2ccccc12	-5.7	-5.7*
CCSc1ncc(/C=N/Nc2ccc(F)cc2)n1C	-8.5	-8.5*
Cc1ccc2c(C)c(C(=O)N3CCN(C4CCS(=O)(=O)C4)CC3)oc2c1C (centres undefined)	.	i
CCCCc1ccc(/C=C2\C(=O)c3ccccc3C(O)=C2C(=O)OCC)cc1	5	i
Cc1cccc(OCCC(=O)Nc2ccc(C)c(S(=O)(=O)N3CCCCC3)c2)c1	0.25	i
COC(=O)C(CC(=O)c1ccc(Cl)cc1)c1ccc(C)cc1 (centres undefined)	-6.5	-6.5*
Cc1ccc(NC(=S)NCc2ccc(S(N)(=O)=O)cc2)cc1Cl	1.7	i
COc1ccc(C2=NS(=O)(=O)N(C)C(C(=O)Nc3ccc(F)cc3F)=C2)cc1	.	i
O=C(NCC[C@@H]1C[C@@H]2C=C[C@H]1C2)c1cc(COc2ccc(F)cc2F)on1	0.85	i
COc1ccc(NC(=O)c2ccc(Br)o2)cc1	0.29	i
Cc1ccc(C)c(OCc2cc(C(=O)N3CC[C@@H]4CCCC[C@H]4C3)no2)c1	-6.5	-6.5*
O=C(Cn1cnc([N+](=O)[O-])n1)c1ccc(O)c(O)c1	.	i
COc1cccc(NC(=O)Nc2cccs2)c1	2.4	i
CC(C)N1CCc2c(sc(NC(=O)c3cc(-c4cccs4)nc4ccccc34)c2C(N)=O)C1	-6.4	-6.4*
Cc1cc(Cl)c(OCCCNCc2ccccc2)c(Br)c1	.	i
SMILES	KCNQ2 pot	KCNQ2 block
CN(Cc1ccccc1)C(=O)COc1ccc(Br)cc1Cl	.	i
C/C(=N\Nc1ccc(C(=O)O)cc1)c1ccc2c(c1)Nc1ccccc1S2	5.3*	i
COc1ccc(-c2oc3c(CC=C(C)C)c(O[C@@H]4O[C@H](CO)[C@@H](O)[C@H](O)[C@H]4O)cc(O)c3c(=O)c2O[C@@H]2O[C@@H](C)[C@H](O)[C@@H](O)[C@H]2O)cc1	.	i
COc1cc2c(cc1OC)C(C)N(C(=O)CCc1c[nH]c3ccccc13)CC2 (centres undefined)	.	i
COc1ccc(CN2CCN(Cc3cc4ccccc4o3)CC2CCO)c(F)c1 (centres undefined)	.	i
COc1ccc(CC(=O)Nc2cccc(-c3ccc4nncn4n3)c2)cc1OC	0.4	i
O=C(COC(=O)C1(c2ccc(Cl)cc2)CCCC1)N1CCc2ccccc21	-7.3	-7.3*
Cc1ccccc1Nc1nc(N)nc(COC(=O)CC2CC3CCC2C3)n1 (centres undefined)	20*	i
CN(Cc1ccc(F)cc1)C(=O)C(Cc1ccccc1)NC(=O)c1ccccc1 (centres undefined)	.	i
CC(=O)Nc1ccc(NC(=O)c2ccco2)cc1	0.17	i
CCC1(c2ccccc2)NC(=S)N(c2ccc(C)cc2)N1 (centres undefined)	13*	i
C=C(C)COc1ccc(-c2nc(N)nc(C)c2-c2ccc(OC)cc2)c(O)c1	.	i
O=C1c2cccc3c(O)ccc(c23)C(=O)N1Cc1ccccc1	.	i
COc1ccc(C(CC(=O)Nc2cc([N+](=O)[O-])ccc2OC)c2ccccc2)cc1 (centres undefined)	.	i
CSCCC(NS(=O)(=O)c1cccs1)C(=O)NCc1ccc(C)cc1 (centres undefined)	9.6*	i
CN(C)/C=N/c1sc2c(c1C#N)CCCCC2	1.5	i
CC[n+]1c(/C=C/c2ccc(OC(C)=O)c(OC)c2)ccc2ccccc21	.	i
O=C(Nc1ccc2c(c1)N(S(=O)(=O)c1cccs1)CCC2)c1c(F)cccc1Cl	-6.4	-6.4*
CCCCn1c(N)c(N(Cc2ccccc2OC)C(=O)CN2C(=O)NC3(CCCC3)C2=O)c(=O)[nH]c1=O	.	i
Clc1ccc(-c2nnc(-c3ccco3)nc2N2CCCCC2)cc1	.	i
N#Cc1ccc(COC(=O)c2ccc(N3CCCC3)c([N+](=O)[O-])c2)cc1	-6.8	-6.8*
CN(C)CCCC1Sc2ccccc2Sc2ccccc21 (centres undefined)	0.67	i
CC(=O)Nc1ccc(NC(=O)C2CC(=O)N(c3ccccc3Cl)C2)cc1 (centres undefined)	21*	i
CN(CC(=O)Nc1ccc(F)c(F)c1F)C(=O)Cc1ccc2c(c1)OCCO2	1.4	i
C=CCN(c1ccc(C(=O)NCCN2CCOCC2)cc1)S(C)(=O)=O	.	i
SMILES	KCNQ2 pot	KCNQ2 block
COc1ccc(-c2nc3ccccc3n2Cc2ccccc2)cc1	.	i
CC(NC(=O)COc1ccccc1F)C1CC2CCC1C2 (centres undefined)	-6	-6*
CC(C)C(=O)OC1CCS(=O)(=O)c2sccc21 (centres undefined)	.	i
O=C(Nc1ccncc1)Nc1cccc(F)c1	.	i
Cc1ccccc1NC(=O)CC1SC(=Nc2ccc(O)cc2)NC1=O (centres undefined)	0.93	i
O=S(=O)(N/N=C/c1ccc(Cl)cc1)c1ccc(Cc2ncc(C(F)(F)F)cc2Cl)s1	-6.2	-6.2*
Cc1ccc(SCCNC(=S)Nc2ccc(C)cc2C)cc1	7*	i
O=C(NCc1ccco1)C1CCCN1C(=O)Nc1ccc(Br)cc1 (centres undefined)	0.65	i
CCC(C)NC(=O)CCSc1ccc(C)cc1 (centres undefined)	0.64	i
COc1cccc(CN(Cc2ccco2)C(c2ccc(F)cc2)c2nnnn2C(C)(C)C)c1 (centres undefined)	-6.1	-6.1*
CCOC(=O)c1c(N)sc(N)c1C(=O)OCC	9.7*	i
CCC(C)c1ccccc1NC(=O)Cc1coc2cc3c(cc12)CCC3 (centres undefined)	7.7*	i
Cc1cccc2c1-c1sc(C(=O)N3CCCCC3)cc1CO2	.	i
CCOc1ccc(Cc2c(Cl)nc(SC)nc2N(C)C)cc1	-7.2	-7.2*
Cn1c(=O)c2c(SCC(=O)N3CCCC3)nc(-c3ccccc3)nc2n(C)c1=O	2.4	i
CC(=O)Nc1cccc(OCc2ccc(S(=O)(=O)Cc3ccccc3)cc2)c1	0.53	i
O=C(c1ccc(N2CCCC2=O)cc1)N1CCN(c2ccccc2F)CC1	0.73	i
CC(=O)Nc1cccc(NC(=O)c2cc(-c3cccnc3)nc3ccc(Br)cc23)c1	.	i
Cc1nc(C)n(C(C)CNS(=O)(=O)c2ccc(Cl)cc2)n1 (centres undefined)	0.37	i
CCOc1ccccc1/C=C(\C#N)C(=O)NC1CC1	.	i

Bioassay records: PubChem BioAssay, Johns Hopkins Ion Channel Center
